Screens (PubChem BioAssay)
tim23-1 inh = tim23-1 yeast growth inhibition; 330,000 compounds, 1.3% hits; AID 463212; S. cerevisiae tim23-1 growth, BacTiter-Glo luminescence, 24 h; inhibition, % at 20 µM;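 active means growth inhibition of the mutant yeast at or above 50%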;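 further: temperature-sensitive mutant grown at 25 °C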
PfHsp90 set2 = reduces growth (ATP signal) of yeast expressing P. falciparum Hsp90 | S. cerevisiae expressing PfHsp90, BacTiter-Glo ATP, 48 h; yeast lacking PDR1 and PDR3 efflux regulators | 310,000 compounds, 0.32% hits | inhibition, % at 9.4 µM | AID 504621;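 active means every replicate shows inhibition above about 80%, whatever the replicate mean, limit read from the data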
tim10-1 inh = inhibits growth of tim10-1 mutant yeast. S. cerevisiae tim10-1 ts strain growth, BacTiter-Glo, 24 h. inhibition, % at 20 µM. 330,000 compounds, 2.2% hits. AID 463190;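 active means inhibition of at least 40%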;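 further: mutant grown at 25 °C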
V-ATPase pH = yeast V-ATPase proton transport regulation by pHLuorin; AID 504577; S. cerevisiae, pHLuorin cytosolic pH fluorescence; response, % at 10 µM; 350,000 compounds, 0.37% hits; in the data active means response mostly above about 7.3%, no sharp cut-off; inactive means mostly below about 5.4%; further: actives read high
SKKanGAS inh = SKKanGAS growth inhibition; 300,000 compounds, 1.3% hits; AID 1662; S. pyogenes SKKanGAS, kanamycin growth, BacTiter-Glo, 6 h; inhibition, % at 7.5 µM;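 active means mean replicate score, as percent of positive control median, at least 50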;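 further: strain carries kanamycin resistance gene driven by streptokinase promoter and grows in 40 µg/ml kanamycin; loss of luminescence reflects streptokinase promoter inhibition or plain growth inhibition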
TIM10 inh = TIM10 yeast growth inhibition; AID 463195; S. cerevisiae TIM10 strain growth, BacTiter-Glo luminescence, 24 h; inhibition, % at 10 µM; 330,000 compounds, 1.4% hits;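 active means inhibition of 40% or more at the single tested concentration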;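 further: wild-type TIM10 isogenic control strain grown at permissive 25 °C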
tim10-1 conf = tim10-1 yeast growth inhibition, confirmed. 7,400 compounds, 56% hits. inhibition, % at 20 µM. shares compounds with tim10-1 inh. S. cerevisiae tim10-1 ts strain growth, BacTiter-Glo, 24 h;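 active means inhibition of yeast growth at or above a set limit in either of two repeat tests at 20 µM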;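 further: tim10-1 mutant grown at permissive 25 °C to find synthetic lethal compounds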
Each line names hits and unclear results; the compound was inactive in the other large screens (follow-up assays come after a bar, where shown). Rows were chosen to be rich in hits. Some 4.6% of all compounds tested hit in one or more screens of this group.

CCC(=O)Nn1cnc2c(c1=O)C1(CCCCC1)Cc1ccccc1-2	tim10-1 inh 50 | tim10-1 conf 37
Cc1cc(/C=N\NC(=O)CC(=O)NC2CCCCC2)c(C)n1-c1ccc(Cl)c(Cl)c1	tim10-1 inh 46.4 | tim10-1 conf inactive
CC(/C=C1\SC(=S)N(NC(=O)c2ccc(C)cc2)C1=O)=C\c1ccccc1	none (no result: PfHsp90 set2)
COc1ccc(OCC(=O)Nc2ccc(S(=O)(=O)N3CCOCC3)cc2)cc1	tim10-1 inh 48 | tim10-1 conf 32
CCOC(=O)c1c(C)[nH]c(C(=O)N/N=C\c2ccccc2O)c1C	none (no result: tim23-1 inh, tim10-1 inh, TIM10 inh)
Cc1ccc(C(=O)Nc2scc(-c3ccccc3)c2C(=O)O)o1	none (no result: PfHsp90 set2)
CC(=O)c1sc(N/N=C2\CC3CCC2(C)C3(C)C)nc1C (stereo not drawn)	tim10-1 inh 43 | tim10-1 conf inactive
Cc1ccc(NC(=O)c2ccc(Cl)c(N3C(=O)C=CC3=O)c2)cc1	PfHsp90 set2 124, tim10-1 inh 68 | tim10-1 conf 79
COc1ccccc1N1C(=O)C2C(c3ccc(F)cc3)NN(C(=O)c3ccc(C)cc3)C2C1=O (stereo not drawn)	none
Cc1cc(N2CCCCC2)nc(SCc2ccc(C#N)cc2)n1	tim10-1 inh 47 | tim10-1 conf inactive
N#C/C(=C\c1ccc[nH]1)C(=O)Nc1ccccc1[N+](=O)[O-]	none
Cc1ccc2c(c1)c1c3n2CCN(C(=O)CCl)C3CCC1 (stereo not drawn)	tim10-1 inh 43 | tim10-1 conf inactive
CCC(=O)NC(c1cc(Cl)c2ccccc2c1O)C(C)C (stereo not drawn)	none (no result: PfHsp90 set2, SKKanGAS inh)
CC(=O)c1sc(NC(=O)c2c(F)cccc2F)nc1-c1ccccc1	tim10-1 inh 52 | tim10-1 conf inactive
Cc1cc(O)c2c(c1)C(=O)c1cc(O)cc(O)c1C2=O	tim10-1 inh 45.4 | tim10-1 conf inactive
Cc1nn(-c2nnc(NC3CCCCC3)nn2)c(C)c1Br	tim10-1 inh 45 | tim10-1 conf 34
COc1ccc(Cl)cc1N1C(=NC(=O)C2CCCCC2)SC2CS(=O)(=O)CC21 (stereo not drawn)	none
CC1(C)Cc2c(cnn2-c2ccc(F)cc2)C(NC(=O)c2cnccn2)C1 (stereo not drawn)	none
Cc1ccc(/C=N/Nc2ncc(Cl)cc2Cl)s1	tim10-1 inh 42 | tim10-1 conf inactive
O=C(NC1CCN(CCc2c[nH]c3ccccc23)CC1)c1ccccc1	tim10-1 inh 43 | tim10-1 conf inactive
CC(C)N1C(=O)CSC1c1ccc(Br)cc1 (stereo not drawn)	none
O=S(=O)(c1cccc(-c2cn3cc(Cl)ccc3n2)c1)N1CCOCC1	tim10-1 inh 42 | tim10-1 conf 32
Cc1cc(C)c(C(=O)NC2CC(C)(C)Cc3c2cnn3-c2ccccc2)o1 (stereo not drawn)	tim10-1 inh 45 | tim10-1 conf inactive
O=C(N=Nc1c(O)[nH]c2ccc(F)cc12)c1ccc(NS(=O)(=O)c2cccs2)cc1	none (no result: SKKanGAS inh)
O=C(Cn1nc(C(F)(F)F)c2c1CCC2)NCc1ccc(Cl)cc1	tim10-1 inh 40.8 | tim10-1 conf inactive
CC(C)CN(C(=O)CN(C)C(=O)c1ccco1)c1c(N)n(CC(C)C)c(=O)[nH]c1=O	none
CC(C)C(=O)Nc1ccc(-c2nc3ccccc3c(=O)o2)cc1	tim10-1 inh 56 | tim10-1 conf 41
O=C1c2ccccc2C(=O)N1CCc1nc2ccccc2c(=O)n1-c1ccccn1	tim10-1 inh 49 | tim10-1 conf inactive
Cc1nc2c(-c3ccc(Cl)cc3)cnn2c(N)c1-c1ccc(F)cc1	none
C/C(=N\NC(=S)Nc1c(C)cccc1C)c1cc2ccccc2o1	tim10-1 inh 42 | tim10-1 conf inactive
N/C(=N\OC(=O)/C=C/c1ccccc1)c1cccnc1	none
Cc1ccc(Nc2nc(C)cc(C)c2C#N)c(C)c1	none (no result: tim23-1 inh, PfHsp90 set2, tim10-1 inh, SKKanGAS inh, TIM10 inh)
O=C(O)COc1ccccc1C(Nc1cccnc1)c1cc(Cl)c2cccnc2c1O (stereo not drawn)	none
CCCC(=O)N/C(N)=N/c1nc(C)c2cc(C)ccc2n1	none (no result: PfHsp90 set2)
O=[N+]([O-])c1cc(C(F)(F)F)ccc1Sc1ccc2ccccc2n1	none
CC(C)N(CCCNC(=O)Cn1c(=O)c2cccn2c2ccccc21)Cc1ccccc1	none
Fc1ccc(NC(=S)Nc2ccccc2N2CCOCC2)cc1Cl	tim10-1 inh 44 | tim10-1 conf 39
CNC(=S)NNC(=O)c1cc(-c2cccnc2)nc2ccccc12	tim10-1 inh 49 | tim10-1 conf 40
ON=C1c2ccccc2-c2ccccc21	none
COc1cccc(-c2nn3c(-c4ccccn4)nnc3s2)c1	tim10-1 inh 58 (no result: PfHsp90 set2) | tim10-1 conf 54
CCCNC(=O)c1ccc2c(c1)nc(C)n2-c1cccc(Cl)c1	none
CC(C)Oc1ccc(CN2CCC(n3nccc3NC(=O)C3CC3)CC2)cc1	none
CCOc1ccc2nc(NC(=O)COC)sc2c1	none (no result: PfHsp90 set2)
C#CCNc1nc(CC)nc2c1nnn2Cc1ccccc1F	none
CN1C(=O)/C(=C\c2ccccc2F)Sc2ccc(C(=O)NC3CCN(Cc4ccccc4)CC3)cc21	tim10-1 inh 43, SKKanGAS inh 83 | tim10-1 conf inactive
COc1cc(C(=O)Nc2ccc3nc(N4CCOCC4)sc3c2)cc(OC)c1OC	tim10-1 inh 41 (no result: SKKanGAS inh) | tim10-1 conf inactive
CC(C)(C)C(=O)Oc1cc(N)n(S(=O)(=O)c2ccccc2)n1	none
COc1ccccc1C(=O)N/C(=C\c1cn(S(=O)(=O)N(C)C)c2ccccc12)C(=O)N1CCOCC1	none
CN(C)c1nc(-c2ccccn2)nnc1-c1ccccc1	tim10-1 inh 40 | tim10-1 conf inactive
CC(C)(C)N1C(=O)c2ccc(C(=O)Nc3cc(C(=O)O)cc(C(=O)O)c3)cc2C1=O	none
Cc1ccc2[nH]c(C)c(/C=C/c3cc[n+](C)cc3)c2c1	tim10-1 inh 51 | tim10-1 conf inactive
Cc1ccc(NS(=O)(=O)c2ccc(-c3cnc(C4CC4)o3)cc2)cc1	tim10-1 inh 40 | tim10-1 conf inactive
CCC(=O)Nc1cccc2cccnc12	none
Cc1cc(-c2ccccc2)nc(N/N=C/c2ccccc2)n1	tim10-1 inh 41 | tim10-1 conf inactive
c1ccc(C[C@H]2CNCCN2CC2(c3ccccc3)CC2)cc1	none
COc1ccc(-c2[nH]ncc2CN(CCO)Cc2cccs2)c(F)c1	none
COc1ccc(OC)c(NC(=O)CSc2ccc3nnc(-c4cccnc4)n3n2)c1	none (no result: PfHsp90 set2)
